Assay outcomes deposited in PubChem by National Center for Advancing Translational Sciences (NCATS).
Compounds with a hit are over-represented: about 7.5% of the library has one in this group of screens.
FLuc counter – counter-screen for miR-21 project: firefly luciferase inhibitors or activators | P08659 | purified FLuc, Km substrates, luminescence inhibition | Potency, µM (series often up to 57.5 µM), for the others: at the highest dose activity change, negative = inhibition, most hits filed as inhibitors | actives 6.9% (n = 360,000);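 note: plate controls were vehicle for no effect and reference inhibitor for full effect; nearly all actives have a fitted effect of over 55% in size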
Target sequence (P08659 whole entry, looked up): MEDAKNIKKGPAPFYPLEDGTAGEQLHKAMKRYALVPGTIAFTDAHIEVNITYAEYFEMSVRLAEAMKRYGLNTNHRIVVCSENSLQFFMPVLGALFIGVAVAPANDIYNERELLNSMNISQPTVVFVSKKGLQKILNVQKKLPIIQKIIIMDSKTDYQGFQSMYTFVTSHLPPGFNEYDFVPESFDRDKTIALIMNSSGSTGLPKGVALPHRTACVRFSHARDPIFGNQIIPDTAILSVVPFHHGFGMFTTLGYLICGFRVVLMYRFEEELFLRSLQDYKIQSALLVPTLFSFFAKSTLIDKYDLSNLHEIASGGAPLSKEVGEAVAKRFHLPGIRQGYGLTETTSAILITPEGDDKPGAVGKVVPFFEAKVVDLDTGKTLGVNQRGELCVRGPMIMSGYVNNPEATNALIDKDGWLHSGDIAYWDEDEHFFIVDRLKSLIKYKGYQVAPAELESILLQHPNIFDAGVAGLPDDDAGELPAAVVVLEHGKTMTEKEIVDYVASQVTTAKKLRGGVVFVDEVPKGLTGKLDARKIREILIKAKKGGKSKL
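Biochemical qHTS of compounds, final roughly 60 µM downward over six points, against 10 nM purified firefly luciferase using Km concentrations of substrates (10 uM D-luciferin, 10 uM ATP) in Tris acetate pH 7.5 buffer; luminescence output.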
ELG1 genotoxic – genotoxicity induction in ELG1-luciferase HEK293T cells. AID 504466. Potency, µM (top dose mostly 46 µM), without a hit: at the highest dose activity change, positive = activation, usual class: activators. actives 1.3% (n = 330,000). HEK293T ELG1-luciferase reporter, luminescence, 16 h; note: % of control where 0% means no effect; nearly all actives have a fitted effect of over 60% in size
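Luminescence read-out: rising ELG1-luciferase signal, reflecting elevated ELG1 protein under genetic stress, flags genotoxic compounds. Cells were treated for 16 hr at 37 °C before ONE-Glo detection.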
Rab9 prom act – activates the Rab9 promoter; Potency, µM (series often up to 9.22 µM), inactives show at the top dose activation, negative = inhibition, usual class: activators; Huh7 Rab9 promoter-luciferase reporter, luminescence, 24 h; actives 2.8% (n = 320,000); note: % of control where 0% means no effect; nearly all actives have a fitted effect of over 60% in size
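Quantitative HTS format; Huh7 Rab9-luciferase reporter cells (1500/well) receive compound 2 h post-plating, incubate 24 h at 37 °C, then get luciferase reagent for 10 min before luminescence reading.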
Luc counter – blocks Kinase-Glo luciferase, a counter-screen artifact; Kinase-Glo luciferase, ATP luminescence, 8 min; Potency, µM (titrated, usually from 38.3 µM), inactives show top-dose activity change, negative = inhibition, most hits filed as inhibitors; actives 0.28% (n = 200,000); note: % is set by controls: 0 for no effect and ±100 for the full control effect; nearly all actives have a fitted effect of over 60% in size
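Compounds were added to a substrate mix at pH 7.2 (50 mM imidazole, 10 uM ATP, within the enzyme's linear range), followed by Kinase-Glo detection reagent; luminescence was measured after 8 minutes at ambient temperature.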
SMN2 splice up – enhancers of SMN2 splice variant expression | HEK293 SMN2-luciferase splicing reporter, luminescence, 30-36 h | Potency, µM (top dose mostly 46.1 µM), for inactives: at the highest dose activity change, positive = activation, actives largely listed as activators | actives 2.8% (n = 210,000); note: % of control where 0% means no effect; nearly all actives have a fitted effect of over 55% in size
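HEK293 cells carry an SMN2 […]–luciferase reporter in which exon 7 inclusion puts luciferase in frame. Cells were plated 10-12 h before compound addition, then incubated 30-36 h at 37C. ONE-Glo luminescence was read; sodium butyrate at 4.5 mM final served as control.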
NPC1 promoter act – activators of NPC1 promoter | actives 2.4% (n = 320,000) | AID 485313 | Potency, µM (top dose mostly 9.22 µM), inactives show at the highest dose activation, most hits filed as activators | Huh7 NPC1 promoter luciferase reporter, 24 h; note: % of control where 0% means no effect; nearly all actives have a fitted effect of over 60% in size
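Luciferase expression driven by the NPC1 promoter was measured in stably transfected Huh7 cells after a 24 h compound incubation, using a luciferase reagent and a luminescence read.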
Starred values were filed as active, the others as inactive; u = inconclusive; x = not tested or not shown; [ ] = remark or other dose. Calls come from the whole dose curve; as a rule, active = well fitted curve in the direction sought with a large enough effect; inconclusive = small, poorly fitted or top-dose-only effect, or another doubt; inactive = no such curve, though single readings can be large; an effect the other way counts as inactive or inconclusive. Potency is the fitted concentration of half-maximal effect.

SMILES | FLuc counter | ELG1 genotoxic | Rab9 prom act | Luc counter | SMN2 splice up | NPC1 promoter act
CCN(CC)c1ccc(-c2nn3c(-c4n[nH]c5c4CCC5)nnc3s2)cc1 | 21µM* | 1% | -13% | -6% | 4% | -9%
CCOc1ccc(-c2nonc2NC(=O)c2oc3cc(Br)ccc3c2C)cc1 | -19% | x | x | x | x | x
O[C@@H](c1cc([C@@]23C[C@H]4CC[C@@H]2C[C@H](C4)C3)nc2c(Cl)cc(Cl)cc12)C1CCCCN1 (some centres not stated) | x | x | x | -9%[7.66 µM] | 1%[9.22 µM] | x
O=C(NCc1ccccc1)C1CCCC1 | -6% | -3% | 1% | x | x | 5%
CC(=O)Nc1ccc(S(=O)(=O)NC(C)C(=O)NCC(c2ccco2)N2CCCCC2)cc1 (configuration not stated) | 6% | 2% | -4% | x | x | 0%
Cc1cc(C)n2nc(SCc3nnc(SCc4ccccc4C)s3)nc2n1 | u | -6% | -2% | 0% | -23% | 0%
O=C(NN1C(=O)c2ccccc2C1=O)c1ccncc1 | -2% | 1% | -4% | 2% | 7% | -4%
Cc1ccc(OCCCC(=O)Nc2nc3ccccc3[nH]2)cc1 | 3% | 0% | 3% | 3% | 9% | 7%
CCN(CC)S(=O)(=O)c1ccc(NC(=O)[C@H](CSCc2ccccc2)N2Cc3ccccc3C2=O)cc1 | 5% | x | x | x | 4.5µM* | x
O=c1oc2c(F)cc(F)cc2cc1S(=O)(=O)c1ccc(F)cc1 | u | x | x | x | 6% | x
Cc1ccc(NC(=O)c2c(O)c3ccccc3n(C)c2=O)nc1 | u | 15% | 12% | -3% | u | 3.5µM*
CCc1ccc(/C=C2\SC(=S)N(CCC(=O)Nc3cc(C)on3)C2=O)cc1 | 17µM* | -2% | -6% | x | x | 2%
O=c1c2cc(-c3ccccc3)sc2ncn1-n1cccc1 | -18% | u | 1.8µM* | -7% | u | 1.8µM*
O=C(O)Cn1c(COc2ccc(Cl)cc2)nc2ccccc21 | 11µM* | 0% | 2% | x | x | -2%
COc1cc(/C=N/NC(=O)CSc2ccccn2)ccc1O | u | 3% | 15% | x | x | -5%
COc1ccc(/C=N/N2CCN(C)CC2)cc1O | 0% | -5% | -3% | 3% | 5% | 1%
Cc1ccc2nc(-c3ccc(NC(=S)NC4CC(C)(C)NC(C)(C)C4)cc3)sc2c1 | 11µM* | u | u | -8% | u | u
Cc1ccc(C(=O)N/N=C2\CCc3ccccc32)c(C)c1 | 4.8µM* | 2.3µM* | 2.2µM* | 0% | 0.79µM* | u
CC(/C=N/Nc1nc2ccccc2[nH]1)=C\c1ccccc1 | 0.67µM* | 0.82µM* | 0.4µM* | 0% | 2.5µM* | 0.5µM*
O=[N+]([O-])c1ccccc1S(=O)(=O)Nc1nc2ccccc2s1 | -12% | 0% | 8% | x | x | 3%
O=C(Nc1cccc(Br)c1)c1ccc(CSc2ccccc2)cc1 | 12µM* | 5% | 14% | -5% | -8% | 17%
CCN(CC)C(=O)Cn1c(=O)n(-c2ccc(C)c(C)c2)c(=O)c2c3c(sc21)CCCCC3 | -17% | x | x | x | -5% | x
Cc1cc(Nc2ccc(Br)cc2)nc(C)n1 | 21µM* | x | x | x | x | x
COc1ccc(C(=O)O/N=C(\N)Cc2cccs2)cc1OC | 5% | 13% | 5% | x | x | 1%
COc1ccc(-n2c(SCC(=O)NCc3ccccc3)nc3n[nH]c(C)c3c2=N)cc1 | 1% | x | x | x | x | x
SMILES | FLuc counter | ELG1 genotoxic | Rab9 prom act | Luc counter | SMN2 splice up | NPC1 promoter act
COc1ccc(CC(=O)N2CCN(c3ccccn3)CC2)cc1 | 1% | 0% | 2% | 4% | 12% | -5%
O=C(NCc1ccccn1)Nc1cccc(Cl)c1 | 19µM* | u | 15% | -4% | 3% | 1%
COc1cccc(C(=O)NCC2OCCc3ccccc32)c1 (configuration not stated) | u | x | x | x | 28% | x
O=C(Nc1cccnc1)c1cc2cc(Br)ccc2o1 | 1.2µM* | 5.2µM* | u | x | x | 2.5µM*
COc1ccc(-n2c(=O)c3c(c4cc(OC)ccc4n3C)n(Cc3cccc(OC)c3)c2=O)cc1 | 1% | x | x | x | x | x
Cc1ccccc1NC1=NC(C)(C)N=C(N)N1 | -1% | 0% | 3% | -7% | 0.22µM* | 9%
C=CCn1c(SCc2c(C)noc2C)nc2ccccc2c1=O | 1% | 10µM* | -18% | -1% | -18% | -22%
O=C(Nc1ccccc1Br)c1cc(=O)c2ccccc2o1 | 12µM* | 7.3µM* | 4µM* | x | x | 2.5µM*
Cn1c(SCc2ccc(F)cc2)nnc1-c1cccs1 | 19µM* | u | 4µM* | -5% | u | 2.2µM*
Cc1ccc([N+](=O)[O-])cc1S(=O)(=O)N1CCn2cccc2C1c1ccccc1 (configuration not stated) | -2% | x | x | x | x | x
COc1ccc(-c2ccc(CCC(=O)O)o2)cc1 | 5.4µM* | 12% | 18% | -3% | x | 18%
Cc1ccc(NC(=O)CN(C)S(=O)(=O)c2cccs2)c(Br)c1 | 24µM* | 11% | 14% | x | x | 3%
CCOc1ccc(NC(=O)c2cc3ccccc3cc2OC)cc1 | 5.4µM* | u | u | x | x | u
COc1ccc(C(=O)/C=C/Sc2nc3ccccc3o2)cc1 | 2.4µM* | 9% | -43% | x | x | -20%
O=C(/C=C/c1ccccc1Cl)NC1CCS(=O)(=O)C1 (configuration not stated) | -2% | 5% | -4% | -1% | x | -3%
Cc1nc(/C(N)=N/OC(=O)c2cccc(Cl)c2)c(C(F)(F)F)o1 | u | -1% | -5% | x | x | 1%
Cc1cc(NC(=O)Nc2ccccc2F)ccc1Br | 2.4µM* | u | 1.3µM* | x | x | 1.4µM*
O=C(Nc1ccc2c(c1)OCO2)c1cc(Cl)ccn1 | 4.8µM* | u | 1.3µM* | x | x | 1.8µM*
O=c1c2sc3ccccc3c2n(Cc2cccc(Cl)c2)c(=O)n1Cc1ccc(F)cc1 | 0% | x | x | x | -12% | x
COc1ccc(C(=O)Nc2nc3ccc(S(C)(=O)=O)cc3s2)cc1 | u | 3% | 16% | -4% | 6% | 2%
COc1ccc(OC)c(/C=N/c2c(-c3ccc(O)c(OC)c3)nc3ccccn23)c1 | u | 1% | -1% | -1% | -12% | -1%
CCC(=O)Nc1nnc(/C=C/c2ccc(OC)cc2)s1 | 6µM* | 14% | u | x | x | u
O=C(NCCc1ccc(Cl)cc1)c1ccc(Br)s1 | u | u | 4.5µM* | x | x | 4µM*
CCOC(=O)c1[nH]c(C)c(C(=O)OCc2ccc(C)cc2)c1C | 1% | 0% | 0% | x | x | -5%
